Screens (PubChem)
ELG1 repair inh = blocks ELG1-dependent DNA repair in HEK293T cells; HEK293T ELG1-luciferase reporter, luminescence, 16 h; DNA damage induced by 5-fluorouridine; Potency, µM (highest dose often 46.1 µM), for the others: at the highest dose activity change, negative = inhibition, actives largely listed as inhibitors; 330,000 compounds, 2.3% hits; AID 504467; also: % is scaled to controls: 0 for no effect and ±100 for the full control effect; nearly all actives have a fitted effect of over 55% in size
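Luminescence from the luciferase reporter, measured 30 min after ONE-Glo reagent at room temperature, was the read-out. Beforehand, 2,000 cells per well were exposed for 16 hr at 37 °C to 5-fluorouridine together with compound or vehicle.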
ELG1 genotoxic = genotoxicity induction in ELG1-luciferase HEK293T cells; HEK293T ELG1-luciferase reporter, luminescence, 16 h; Potency, µM (doses to about 46 µM), for the others: at the highest dose activity change, positive = activation, usual class: activators; 330,000 compounds, 1.3% hits; also: % of control where 0% means no effect; nearly all actives have a fitted effect of over 60% in size
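HEK293T cells expressing luciferase-tagged ELG1 were treated with compound or DMSO for 16 hr at 37°C. Luciferase activity was then read after 30 min with ONE-Glo at room temperature; rising signal flags genetic stress.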
SMN2 splice enh = SMN2 splice variant enhancement; HEK293 SMN2-luciferase splicing reporter, luminescence, 30-36 h; Potency, µM (series often up to 46.1 µM), inactives show top-dose activity change, positive = activation, hits mostly activators; 210,000 compounds, 2.8% hits; AID 1458; also: % of control where 0% means no effect; nearly all actives have a fitted effect of over 55% in size
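qHTS luciferase splicing reporter: luminescence rises when SMN2 exon 7 is included in transfected HEK293 cells. Compound exposure lasted 30-36 h at 37C, with 4.5 mM final sodium butyrate as control, followed by a ONE-Glo read.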
NPC1 promoter act = activators of NPC1 promoter; Potency, µM (titrated, usually from 9.22 µM), for inactives: top-dose activation, most hits filed as activators; Huh7 NPC1 promoter luciferase reporter, 24 h; 320,000 compounds, 2.4% hits; also: % of control where 0% means no effect; nearly all actives have a fitted effect of over 60% in size
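Stable NPC1-promoter luciferase Huh7 line; cpd (DMSO) 24 h, 37 °C, 5% CO2; Amplite luciferase reagent 10 min RT; luminescence readout. qHTS format.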
Rab9 prom act = activators of Rab9 promoter | Huh7 Rab9 promoter-luciferase reporter, luminescence, 24 h | AID 485297 | Potency, µM (highest dose often 9.22 µM), for the others: top-dose activation, negative = inhibition, usual class: activators | 320,000 compounds, 2.8% hits; also: % of control where 0% means no effect; nearly all actives have a fitted effect of over 60% in size
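Stable Rab9-luc Huh7, 1500 cells/well, 2 h settle; cmpd in DMSO, 24 h, 37 °C/5% CO2; luciferase reagent 10 min RT; luminescence.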
FLuc counter = counter-screen for miR-21 project: firefly luciferase inhibitors or activators; P08659; purified FLuc, Km substrates, luminescence inhibition; Potency, µM (series often up to 57.5 µM), without a hit: at the highest dose activity change, negative = inhibition, usual class: inhibitors; 360,000 compounds, 6.9% hits; AID 588342;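 also: plate controls were vehicle for no effect and reference inhibitor for full effect; nearly all actives have a fitted effect of over 55% in size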
Target sequence (P08659 whole entry, looked up): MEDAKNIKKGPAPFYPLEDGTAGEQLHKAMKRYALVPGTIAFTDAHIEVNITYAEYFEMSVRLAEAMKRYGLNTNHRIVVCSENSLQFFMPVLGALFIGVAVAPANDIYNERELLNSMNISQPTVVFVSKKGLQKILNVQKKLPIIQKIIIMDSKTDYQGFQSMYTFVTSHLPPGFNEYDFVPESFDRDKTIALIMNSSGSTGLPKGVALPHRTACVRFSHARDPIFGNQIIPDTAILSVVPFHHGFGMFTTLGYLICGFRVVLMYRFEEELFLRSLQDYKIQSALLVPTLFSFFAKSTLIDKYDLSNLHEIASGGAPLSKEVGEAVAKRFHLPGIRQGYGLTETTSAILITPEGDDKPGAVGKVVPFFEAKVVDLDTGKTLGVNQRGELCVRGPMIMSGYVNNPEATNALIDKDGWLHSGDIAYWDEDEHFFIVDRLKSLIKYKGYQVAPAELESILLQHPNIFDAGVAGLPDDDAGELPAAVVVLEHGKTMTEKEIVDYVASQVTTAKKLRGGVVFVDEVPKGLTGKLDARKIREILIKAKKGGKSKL
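Biochemical qHTS of compounds, final roughly 60 µM downward over six points, against 10 nM purified firefly luciferase using Km concentrations of substrates (10 uM D-luciferin, 10 uM ATP) in Tris acetate pH 7.5 buffer; luminescence output.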
Numbers without * were called inactive; ? = inconclusive; nt = no result shown. Rows were chosen to be rich in hits. Some 9.4% of all compounds tested hit in one or more screens of this group. Calls follow the shape of the dose curve; as a rule, active = well fitted curve in the direction sought with a large enough effect; inconclusive = small, poorly fitted or top-dose-only effect, or another doubt; inactive = no such curve, though single readings can be large; an effect the other way counts as inactive or inconclusive. Potency is read from the fitted curve at half-maximal effect.

SMILES	ELG1 repair inh	ELG1 genotoxic	SMN2 splice enh	NPC1 promoter act	Rab9 prom act	FLuc counter
O=C1NC(=O)/C(=C\c2ccc(Oc3cnccn3)cc2)S1	?	?	?	?	2.8µM*	13µM*
Cc1ccccc1-n1c(SCC(=O)c2cc(C)n(C)c2C)nnc1-c1ccncc1	11µM*	-10%	-24%	-2%	-1%	-4%
COc1ccc(Nc2nnc(SCC(=O)NC3CCS(=O)(=O)C3)s2)cc1 (stereo unspecified)	?	11%	nt	22%	23%	5.4µM*
O=C(NC1CCCCC1)c1ccc(N2CCCC2=O)cc1	?	?	?	?	28%	?
CC(=O)Nc1ccc(OCC(=O)N2CCC(Cc3ccccc3)CC2)cc1	?	-4%	-31%	-4%	-2%	-11%
COc1cc(C)ccc1OCC(=O)Nc1ccc2c(c1)OCO2	?	?	nt	?	2.8µM*	7.6µM*
Cc1cc(C(C)(C)C)cc(C)c1Cn1c2[n+](c3ccc(C(F)(F)F)cc31)CCCCC2	15µM*	-17%	-16%	-8%	-4%	2%
Brc1ccc(-c2csc(N3CCC(c4ccccc4)C3)n2)cc1 (stereo unspecified)	?	8%	-33%	?	?	6µM*
O=C(c1ccccc1)[C@H]1[C@H](c2ccccc2)[C@@]2(N=C(c3ccccc3)OC2=O)C2c3ccccc3C=NN21 (stereo partly specified)	?	6%	?	4µM*	4.5µM*	?
O=C(NN/C(=N/S(=O)(=O)c1ccc(Cl)cc1)c1ccccc1)c1ccc(O)cc1	?	?	22%	6%	0%	15µM*
Clc1ccc2nc(CSCc3ccccc3)cn2c1	?	?	13µM*	1.6µM*	2µM*	7.6µM*
CCn1c(=O)c2cc(C(=O)N(C)c3cc(C)ccc3C)sc2c2ccccc21	nt	nt	1%	nt	nt	-18%
Cc1cc(C)n2nc(C(=O)Nc3ccc(S(=O)(=O)N4CCCC4)cc3)nc2n1	-1%	-3%	nt	-3%	1%	3%
O=C(N/N=C1/CCc2ccccc21)C1CC1	?	?	22%	7%	18%	?
COc1cc(/C=C2\SC(=S)N(N3CCOCC3)C2=O)ccc1O	?	16%	nt	1%	2%	-4%
Cc1ccc(C)c(NS(=O)(=O)c2cc(C(=O)NCCSC3CCCCC3)ccc2C)c1	21µM*	-1%	-21%	10%	1%	0%
N#C/C(=C\c1ccccc1O)C(=O)Nc1ccccn1	1%	5%	nt	-6%	20%	4.8µM*
CC(=O)c1ccc(N2CCN(C(=O)c3cn(C)c(=O)c4c3c3ccccc3n4C)CC2)cc1	nt	nt	12%	nt	nt	-3%
CCOc1ccc(N=c2scc(-c3ccccc3)n2CCO)cc1	?	16%	?	18%	8%	15µM*
CCn1ccc(C(=O)Nc2ccc(Cl)cn2)n1	?	?	?	3.2µM*	4µM*	19µM*
O=C(NC1=NCCS1)c1ccc(Br)s1	?	7.3µM*	11µM*	3.5µM*	3.5µM*	7.6µM*
Cc1ccc(C(=O)N2CCN(c3ccc(F)cc3)CC2)cc1NC(=O)c1nsc2ccccc12	nt	nt	nt	nt	nt	-4%
COc1ccccc1N1CCN(c2nc(C)nc3c2oc2ccccc23)CC1	?	-19%	-22%	-18%	-18%	-14%
CCCCOc1ccc(CSc2nncn2N)cc1	?	?	26%	?	?	?
Cc1ccc(OCC(=O)Nc2ccon2)c([N+](=O)[O-])c1	?	10µM*	nt	3.2µM*	3.2µM*	8.5µM*
SMILES	ELG1 repair inh	ELG1 genotoxic	SMN2 splice enh	NPC1 promoter act	Rab9 prom act	FLuc counter
CCN(Cc1ccccc1)C(=O)c1cc2ccc3cccnc3c2[nH]1	nt	nt	nt	nt	nt	9.5µM*
O=C(N/N=C/c1ccc(Br)cc1)c1cc[n+]([O-])cc1	11%	1%	nt	2%	-2%	?
COc1cc(C(=O)ON=C2C3CC4CC(C3)CC2C4)cc(OC)c1OC	23µM*	-12%	nt	-2%	0%	1%
Cc1ccc(C(=O)N(C)c2ccc(OCC(=O)N3c4ccc(C)cc4C4CN(C)CCC43)cc2)cc1 (stereo unspecified)	?	?	11µM*	27%	?	3µM*
COc1ccc(-c2cn3c(C)c(C(=O)Nc4cccc(NC(C)=O)c4)sc3n2)cc1	14%	2%	-18%	9%	-3%	9.5µM*
O=C(CN1c2cccc3cccc(c23)S1(=O)=O)Nc1ccc(F)c(F)c1F	23µM*	-5%	nt	nt	nt	nt
O=C(COc1ccccc1)Nc1ccc(S(=O)(=O)N2CCOCC2)cc1	-13%	0%	-6%	-1%	3%	0%
COc1ccc(NC(=O)CSc2nnc(CCC(=O)Nc3ccc(C)c(Cl)c3)n2C)cc1	10%	2%	-4%	-2%	-9%	-1%
O=C(CN1C(=O)CC(c2ccc(F)cc2)=Nc2ccccc21)NCc1ccccc1Cl	nt	nt	nt	nt	nt	-6%
CC(C)Oc1ccc(/C=N/NC(N)=S)cc1	?	17%	?	?	?	15µM*
Cc1ccc(S(=O)(=O)N(CC(=O)Nc2cccc(N(C)S(C)(=O)=O)c2)c2ccc(Cl)c(Cl)c2)cc1	?	-31%	-7%	9%	-4%	6%
Cc1cccc(NC(=S)NNC(=O)c2csc(C(C)C)c2)c1	?	13%	11µM*	2.5µM*	1.8µM*	5.4µM*
COc1ccc2c(c1)C(=O)[C@@H](O)[C@H](c1ccc(OC)c(Br)c1)O2	?	?	30%	22%	12%	?
COc1ccc(CN2C(=O)N(c3ccc(F)cc3)C(=O)C2CC(=O)Nc2cc(OC)cc(OC)c2)cc1 (stereo unspecified)	nt	nt	nt	nt	nt	-9%
CCOCC(=O)Nc1cc(Cl)ccc1C	10%	0%	nt	-8%	-4%	-2%
O=C(/C=C\Nc1ccccc1Br)c1ccc2c(c1)OCO2	?	?	3.2µM*	?	0.45µM*	0.085µM*
O=C(Nc1ccccc1)c1cccc(-c2nnc(-c3ccccc3)o2)c1	0%	?	1µM*	2µM*	4µM*	-12%
COc1cc(/C=C2\C(=N)N3N=C(S(C)(=O)=O)SC3=NC2=O)ccc1OC(=O)c1cccs1	12%	0%	nt	3%	6%	21µM*
CCOC(=O)c1c(C)oc2c1cc(O)c1ccccc12	?	?	3%	?	-1%	2.4µM*
C=CCC(C)(O)/C=C/c1ccccc1 (stereo unspecified)	nt	nt	4%	nt	nt	nt
CC(C)CN(CC(C)C)c1nnc(NC(=O)Nc2cccc(C(F)(F)F)c2)s1	nt	nt	nt	nt	nt	2%
CCCCNC(=O)CSc1nc2n[nH]c(C)c2c(=N)n1-c1ccccc1CC	nt	nt	nt	nt	nt	-1%
NS(=O)(=O)c1ccc(NS(=O)(=O)c2ccc(NC(=S)Nc3ccccc3)cc2)cc1	15%	-1%	-3%	1%	7%	-1%
CC1=C(C(=O)Nc2ccccc2)C(c2cccnc2)n2nc(SCc3ccccc3F)nc2N1 (stereo unspecified)	nt	nt	-3%	nt	nt	0%
